Drawing on ChEMBL document CHEMBL4296182, “CO-ADD screening of NIH NCI Diversity Set V”, this text covers Inhibition for 20 compounds.

For part of these data: Results with a measured potency or affinity are listed apart.

In one experiment the test system is Staphylococcus aureus. Put plainly: Antibacterial activity against Staphylococcus aureus MRSA ATCC 43300 (CO-ADD:GP_020); MIC in CAMBH media using NBS plates, by Resazurin F(560/590). In kind it is functional. To be noted: Concentration 20 uM, ASSAY_TEST Inhibition of Bacterial Growth, detection method Resazurin, Fluorescence (ex560/em590), MEDIA CAMHB, plate type 384well, CORNING #3640, time 18 hr.

Another experiment concerns Acinetobacter baumannii. Put plainly: Antibacterial activity against Acinetobacter baumannii ATCC 19606 (CO-ADD:GN_034); MIC in CAMBH media using NBS plates, by Resazurin F(560/590). In kind it is functional. To be noted: Concentration 20 uM, ASSAY_TEST Inhibition of Bacterial Growth, detection method Resazurin, Fluorescence (ex560/em590), MEDIA CAMHB, plate type 384well, CORNING #3640, time 18 hr.

The test system of another experiment is Escherichia coli. Description: Antibacterial activity against Escherichia coli ATCC 25922 (CO-ADD:GN_001); MIC in CAMBH media using NBS plates, by Resazurin F(560/590). In kind it is functional. To be noted: Concentration 20 uM, ASSAY_TEST Inhibition of Bacterial Growth, detection method Resazurin, Fluorescence (ex560/em590), MEDIA CAMHB, plate type 384well, CORNING #3640, time 18 hr.

A further experiment deals with Klebsiella pneumoniae. To be noted: Concentration 20 uM; ASSAY_TEST Inhibition of Bacterial Growth; detection method Absorption (OD600); MEDIA CAMHB; plate type 384well; NBS; CORNING #3640; time 18 hr.
A further experiment deals with Candida albicans. To be noted: 20 µM.
A further experiment has as its system Cryptococcus neoformans. To be noted: Concentration 20 uM; ASSAY_TEST Inhibition of Fungal Growth; detection method Resazurin; Absorption (OD600-OD570); plate type 384well; NBS; CORNING #3640.

Turning to `OC(c1ccccc1)(c1ccccc1)c1nccn1-c1ccccc1`, the Inhibition was 0.11% with Staphylococcus aureus; -3.61% in the experiment on Acinetobacter baumannii; 5% with Escherichia coli; 3.43% with Klebsiella pneumoniae; 1.72% with Candida albicans; -7.88% in the experiment with Cryptococcus neoformans.
For `NC(=S)NC(=O)c1ccccc1`, the Inhibition in the experiment with Staphylococcus aureus is 15.19%; in the experiment with Acinetobacter baumannii, -5.77%; in the experiment with Escherichia coli, 13.89%; in the experiment with Klebsiella pneumoniae, 14.46%; in the experiment on Candida albicans, 2.89%; in the experiment on Cryptococcus neoformans, -5.13%.
Consider `COc1cc2c(cc1OC)C(C1(O)CCCCC1)NCC2` (stereo not given), for which the Inhibition in the experiment on Staphylococcus aureus is 18.67%; in the experiment on Acinetobacter baumannii it was -1.81%; in the experiment with Escherichia coli, 15.36%; with Klebsiella pneumoniae it was -0.68%; with Candida albicans, -2.01%; with Cryptococcus neoformans, -12.78%.
For the compound `CCOC(=O)Nc1ccc(C(=O)/C=C/c2ccccc2)cc1`, the Inhibition was 8.55% with Staphylococcus aureus; 3.76% with Acinetobacter baumannii; -2.1% with Escherichia coli; 17.43% in the experiment on Klebsiella pneumoniae; 6.26% in the experiment with Candida albicans; -5.25% in the experiment on Cryptococcus neoformans.
Consider `Br.C=CC1CN2CCC1CC2C(O)c1ccnc2ccc(OC)cc12` (stereo not given), for which the Inhibition in the experiment on Staphylococcus aureus was -3.41%; in the experiment on Acinetobacter baumannii, 0.49%; with Escherichia coli, 16.29%; in the experiment with Klebsiella pneumoniae, 15.08%; with Candida albicans, -0.01%; with Cryptococcus neoformans, 7.91%.
As to `CSc1cccc(NC(=O)OC2CCCCCCCCCCC2)c1`, the Inhibition in the experiment with Staphylococcus aureus is 23.58%; in the experiment with Acinetobacter baumannii, 6.29%; with Escherichia coli, 14.03%; in the experiment with Klebsiella pneumoniae it was 20.05%; with Candida albicans, 2.81%; with Cryptococcus neoformans, -2.07%.
Consider `Cc1cc2nc3ccc(N(C)C)cc3[s+]c2cc1N.[Cl-]` [TOLONIUM CHLORIDE], for which the Inhibition with Staphylococcus aureus is -5.05%; in the experiment on Acinetobacter baumannii it was -12.21%; with Escherichia coli, 2.47%; in the experiment on Klebsiella pneumoniae, 19.75%; with Candida albicans, 1.87%; in the experiment on Cryptococcus neoformans it was -7.34%.
For `Cn1c(CO)cnc1-c1ccccc1`, the Inhibition in the experiment on Staphylococcus aureus was 2.4%; with Acinetobacter baumannii, 0.07%; in the experiment on Escherichia coli, -8.68%; in the experiment with Klebsiella pneumoniae it was 2.59%; in the experiment on Candida albicans, 2.13%; in the experiment with Cryptococcus neoformans it was -3.98%.
As to `N#CC1=C(Nc2ccccc2Cl)SC(c2ccncc2)NC1=O` (stereo not given), the Inhibition was -1.66% in the experiment with Staphylococcus aureus; 6.04% with Acinetobacter baumannii; -3.11% in the experiment with Escherichia coli; 12.56% in the experiment with Klebsiella pneumoniae; 4.49% in the experiment with Candida albicans; -0.15% in the experiment on Cryptococcus neoformans.
Take `Cc1cnc2c(N)cc(C)c(C)c2c1`: the Inhibition with Staphylococcus aureus is 23.12%; with Acinetobacter baumannii it was -5.88%; with Escherichia coli, 9.48%; in the experiment with Klebsiella pneumoniae it was 9.31%; with Candida albicans, 23.1%; with Cryptococcus neoformans, -10.43%.
As for `CCOC(=O)c1csc(-c2ccc(COC(=O)c3ccccc3)o2)n1`, the Inhibition in the experiment with Staphylococcus aureus was 13.59%; in the experiment on Acinetobacter baumannii it was 3.92%; with Escherichia coli it was -0.69%; with Klebsiella pneumoniae, 10.14%; in the experiment on Candida albicans it was 4.97%; in the experiment with Cryptococcus neoformans, -13.35%.
Regarding `Cn1nc(SCc2ccccc2)c(=O)n(C(c2ccccc2)c2ccccc2)c1=O`, the Inhibition with Staphylococcus aureus is 19.74%; in the experiment with Acinetobacter baumannii it was -15.03%; in the experiment on Escherichia coli, 11.55%; with Klebsiella pneumoniae, 5.74%; in the experiment with Candida albicans, 11%; in the experiment on Cryptococcus neoformans it was -0.62%.
Consider `OCc1cc(O)c(CO)nn1`, for which the Inhibition in the experiment on Staphylococcus aureus was -17.8%; in the experiment on Acinetobacter baumannii it was -1.67%; in the experiment with Escherichia coli, -7.33%; with Klebsiella pneumoniae it was 4.1%; with Candida albicans, -0.36%; with Cryptococcus neoformans, 1.1%.
In the case of `CC12CCC(C1)C(C)(C)C2OC(=O)c1ccccc1C(=O)O` (stereo not given), the Inhibition is 7.81% in the experiment with Staphylococcus aureus; -7.81% in the experiment on Acinetobacter baumannii; -3.09% in the experiment on Escherichia coli; 22.55% with Klebsiella pneumoniae; 4.22% with Candida albicans; -18.67% in the experiment on Cryptococcus neoformans.
Take `N#CNC(=N)c1ccccc1`: the Inhibition in the experiment on Staphylococcus aureus is 0.25%; with Acinetobacter baumannii, 1.21%; with Escherichia coli it was -14.26%; in the experiment on Klebsiella pneumoniae, 9.63%; with Candida albicans, 1.62%; with Cryptococcus neoformans, 22.72%.
Consider `Cc1ccc(N2CCN(CC(O)COc3cccc(C)c3)CC2)cc1` (stereo not given), for which the Inhibition in the experiment on Staphylococcus aureus is 10.15%; in the experiment on Acinetobacter baumannii, -11.82%; in the experiment with Escherichia coli, 15.19%; in the experiment with Klebsiella pneumoniae it was 10.88%; in the experiment on Candida albicans, -0.24%; in the experiment on Cryptococcus neoformans, -16.06%.
Turning to `CCCNC(=O)c1ccc(Cl)cc1Cl`, the Inhibition in the experiment on Staphylococcus aureus is 12.41%; in the experiment on Acinetobacter baumannii, -15.87%; in the experiment with Escherichia coli, 4.4%; with Klebsiella pneumoniae, 8.05%; with Candida albicans, 0.63%; in the experiment with Cryptococcus neoformans, -4.71%.
In the case of `Cc1cc(NC(=O)Nc2cccc3ccccc23)no1`, the Inhibition with Staphylococcus aureus is -11.32%; in the experiment on Acinetobacter baumannii it was -7.4%; in the experiment on Escherichia coli, 9.22%; with Klebsiella pneumoniae, -0.15%; with Candida albicans, 8.31%; in the experiment with Cryptococcus neoformans, -12.19%.
In the case of `O=C1C(Cl)=C(O)C2(Cl)C(Cl)=C(Cl)C12Cl` (stereo not given), the Inhibition in the experiment with Staphylococcus aureus was 15.05%; in the experiment on Acinetobacter baumannii it was 13.34%; with Escherichia coli it was 5.55%; in the experiment with Klebsiella pneumoniae it was 11.98%; with Candida albicans, 9.34%; in the experiment with Cryptococcus neoformans, -12.02%.
As for `CCOc1ccc(NC(=O)c2cc3ccccc3cc2O)cc1`, the Inhibition with Staphylococcus aureus was -0.31%; in the experiment on Acinetobacter baumannii, -4.15%; in the experiment with Escherichia coli it was -2.29%; in the experiment on Klebsiella pneumoniae it was 2.5%; in the experiment on Candida albicans it was 7.38%; with Cryptococcus neoformans it was -4.09%.
